The text below walks through data of PubChem BioAssay AID1851 (National Center for Advancing Translational Sciences (NCATS), 2009).

Where “and” joins values, the source holds several entries; their conditions need not be identical. Equal entries are not always repeated. Among all 16,000 compounds or so, about 2,600 (16%) were called active. Roughly 20% stayed inconclusive and do not appear here. The call rests on the fitted dose curve; in most records, active means well fitted curve in the direction sought with a large enough effect; inconclusive means small, poorly fitted or top-dose-only effect, or effect the other way; inactive means no such curve, though single readings can be large or run the other way. The list is a sample of the results. Some compounds were tested as several samples or in several runs, with calls that do not always agree.
On the % scale 0 is the no-effect control and ±100 the full control effect.

This test deals with Cytochrome P450 2D6 (Homo sapiens) (UniProt P10635). Put plainly: Cytochrome panel assay with activity outcomes. The conditions noted are these: recombinant CYP, pro-luciferin dealkylation, luminescence, p450-cyp2d6; series mostly up to 57.1 µM.
Cytochrome P450 2D6 (Homo sapiens), sequence (P10635 whole entry, looked up): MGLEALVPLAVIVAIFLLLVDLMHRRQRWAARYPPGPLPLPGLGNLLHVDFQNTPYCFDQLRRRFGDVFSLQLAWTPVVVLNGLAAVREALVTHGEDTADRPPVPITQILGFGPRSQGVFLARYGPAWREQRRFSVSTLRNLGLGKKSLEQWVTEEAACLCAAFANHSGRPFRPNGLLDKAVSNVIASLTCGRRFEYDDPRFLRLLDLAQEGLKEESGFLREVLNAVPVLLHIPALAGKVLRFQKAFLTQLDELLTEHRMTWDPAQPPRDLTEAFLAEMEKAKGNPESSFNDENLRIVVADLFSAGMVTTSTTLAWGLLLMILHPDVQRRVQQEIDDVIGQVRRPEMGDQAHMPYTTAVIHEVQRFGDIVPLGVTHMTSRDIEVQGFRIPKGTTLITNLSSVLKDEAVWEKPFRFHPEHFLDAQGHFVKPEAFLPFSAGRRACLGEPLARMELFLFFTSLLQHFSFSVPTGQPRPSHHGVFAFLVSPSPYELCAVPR
Broadly, the AC50 is the midpoint of the concentration-response curve, whichever way the signal moves. Turning to `Cc1ccc(Oc2nn[nH]n2)cc1`, the AC50 entry is “inactive”.

For the compound `O=C(N/N=C/c1ccccn1)c1ccco1`, the AC50 entry was “inactive”.

Turning to `O=C1c2ccccc2N[C@H](c2cc(Cl)cc(Cl)c2O)N1CCc1ccccn1`, the activity, negative = inhibition is 15% [at 11.4 µM] (inactive).

Turning to `COc1ccccc1Cn1nnc2c(=O)[nH]c(C3CCN(C(=O)c4ccc(C)cc4)CC3)nc21`, the AC50 result is “inactive”.

Take `C[N+](C)(C)CCOC(N)=O`: the AC50 result is “inactive”.

On to `CCC1NC(=S)N(C2CCCCC2)C1=O` (centres undefined), for which the AC50 result is “inactive”.

Consider `CC(=O)OC[C@H]1O[C@@H](O/N=C(\C)CCN2CCc3nc(-c4ccccc4)c(-c4ccccc4)cc3C2)[C@H](OC(C)=O)[C@@H](OC(C)=O)[C@H]1OC(C)=O`, for which the AC50 was 3.16 µM (active).

On to `CN(c1ccc(C(=O)NCC2CCCO2)cc1)S(=O)(=O)c1ccccc1` (centres undefined), for which the AC50 result was “inactive”.

Consider `Cn1cccc1C(=O)N1CCC2(CC1)CCN(C(c1ccccc1)c1ccccc1)CC2`, for which the AC50 entry is “inactive”.

With `Cc1ccc(NC(=O)C2CCN(S(C)(=O)=O)CC2)cc1`, the AC50 entry was “inactive”.

In the case of `CCCc1cc(=O)oc2cc(OCc3nn[nH]n3)ccc12`, the AC50 result was “inactive”.

For `O=c1c(-c2cccs2)nc2cnc(N3CCNCC3)nc2n1Cc1cccs1`, the AC50 result is “inactive”.

Turning to `Cc1cccc(CNc2ncncc2-c2ccc3c(c2)OCO3)c1`, the AC50 is 6.31 µM (active).

For `CCOC(=O)c1cnn(-c2ccccc2)c1-n1cccc1C(=O)C(=O)Nc1ccccc1C(F)(F)F`, the AC50 result was “inactive”.

Turning to `CCOC(=O)C1CCCN(C(=O)CCCOc2cc(=O)n(C)c3ccccc23)C1` (centres undefined), the AC50 result was “inactive”.

Consider `O=C1c2ccccc2C(=O)C1c1ccccc1`, for which the AC50 entry is “inactive”.

Regarding `CCN(C(=O)CSc1nc2cc(C(=O)OC)ccc2c(=O)n1Cc1ccco1)c1cccc(C)c1`, the AC50 entry is “inactive”.

On to `CC1=NN(c2ccccc2)C(=O)C1`, for which the AC50 result was “inactive”.

On to `Cc1cnc(CNc2ncncc2-c2ccccc2C#N)cn1`, for which the AC50 result was “inactive”.

Regarding `O=C(NCc1ccccc1Cl)C1CCN(S(=O)(=O)N2CCC3(CC2)OCCO3)CC1`, the AC50 entry is “inactive”.

Regarding `Cc1ccccc1C(=O)c1cccn1CC(=O)NCc1ccco1`, the AC50 entry is “inactive”.

As to `Cc1ccc(C(=O)O/N=C/c2c(Cl)n(C)c3ccccc23)cc1`, the AC50 entry is “inactive”.

Regarding `Cc1[nH]c(=O)c(C(=O)/C=C/c2ccccc2F)c2c1CCCC2`, the AC50 result is “inactive”.

`COc1ccccc1NC(=O)Cn1cncc1-c1ccc([N+](=O)[O-])cc1`: the AC50 result is “inactive”.

Take `O=C(O)CC[C@@H](NC(=O)c1ccccc1C(=O)O)C(=O)O`: the AC50 entry was “inactive”.

For the compound `COCCNc1ncnc2ccc(-c3c(C)noc3C)cc12`, the AC50 entry is “inactive”.

Take `COc1c(C)c2c(c(O)c1C/C=C(\C)CCC(=O)O)C(=O)OC2`: the AC50 result is “inactive”.

For the compound `Cn1cccc1C(=O)N1CCC2(CC1)CN(c1ccccn1)C2`, the AC50 result was “inactive”.

As for `CCN1CCC[C@H]1CNC(=O)c1c(OC)ccc(Br)c1OC`, the AC50 entry is “inactive and 200 nM (active)”.

As for `COc1ccc(C(=O)N2CCC3(CCCN(CC(C)C)C3)CC2)cc1`, the AC50 result is “inactive”.

As to `CC(/C=N\NC(=O)Cn1c(C)nc2ccccc21)=C\c1ccccc1`, the AC50 result is “inactive”.

As to `COc1ccc(OC)c(NC(=O)[C@H]2CC=CC[C@H]2C(=O)O)c1`, the AC50 result is “inactive”.

For the compound `CCOc1ccc(C(=O)O)cc1OC`, the AC50 result was “inactive”.

Turning to `Cn1cccc1CC(=O)N/N=C\c1cccs1`, the AC50 result is “inactive”.

As for `O=C(c1c(O)c2ccc(Cl)cc2[nH]c1=O)C1CC1`, the AC50 is 0.1 µM (active).

Take `CCOc1cc(CNCCc2ccc(S(N)(=O)=O)cc2)ccc1OCc1ccc(Cl)cc1`: the AC50 is 8.91 µM (active).

In the case of `CCCC(=O)Nc1nc(-c2ccc3c(c2)CCN3S(C)(=O)=O)cs1`, the AC50 entry was “inactive”.

Consider `CN(C)CCCc1cc(C(=O)Nc2ccc(-c3ccncc3)cc2)ccc1O`, for which the AC50 is 5.01 µM (active).

With `O=C1C(=O)N(c2cccc(Cl)c2)C(c2ccccc2[N+](=O)[O-])/C1=C(\O)c1ccccc1` (centres undefined), the AC50 entry is “inactive”.

`NC(=O)c1csc(-c2ccc(CO)o2)n1`: the activity, negative = inhibition is 0.271% [at 11.4 µM] (inactive).

Take `C=CCOc1c(Br)cc(CNc2ccc(NC(=O)C(C)C)c(OC)c2)cc1OC`: the AC50 result is “inactive”.

For the compound `O=c1[nH]n(-c2cccc3cccnc23)c(=O)c2ccccc12`, the AC50 entry is “inactive”.

Consider `COc1ccc(O[C@H]2C=C[C@@H](c3ccccc3)O[C@H]2COC(=O)CC/C(C)=N\O[C@@H](C)CN2CCCc3nc(C)c(C)cc32)cc1`, for which the AC50 is 3.16 µM (active).

Turning to `Cc1cc(C(=O)CC#N)c(C)n1CC(F)(F)F`, the AC50 entry was “inactive”.

Turning to `COc1cccc(Nc2ncc3nc(C)c(=O)n(C4CC4)c3n2)c1`, the AC50 entry was “inactive”.

`CSc1nsc(SC)c1NC(=O)OCC1CCCO1` (centres undefined): the AC50 entry is “inactive”.

As for `Cc1ccc(S(=O)(=O)NC(=O)c2cccn2C)cc1`, the AC50 result is “inactive”.

For `COc1ccccc1NC(=O)Cn1nnc(-c2ccccc2NC(=O)c2cc3ccccc3oc2=O)n1`, the AC50 result is “inactive”.

On to `Cc1ccc(-c2c(C#N)c(N)n(-c3ccccc3)c(=O)c2C#N)cc1`, for which the AC50 result is “inactive”.

For `CCOC(=O)[C@@]12C[C@@H]1/C(=N/O)c1ccccc1O2`, the AC50 entry is “inactive”.

Turning to `O=c1cc(CSc2nnc(-c3cccnc3)n2-c2ccccc2F)nc2sccn12`, the AC50 result was “inactive”.

Take `O=C(O)C1=CCNCC1`: the AC50 entry is “inactive”.

As to `COc1ccc(-n2c(=O)c(CCc3ccccc3)nc3cncnc32)cc1`, the AC50 entry was “inactive”.

Turning to `COc1cnc(-c2ccccn2)nc1Oc1ccc(Cl)c2ccccc12`, the AC50 entry was “inactive”.

For the compound `CC(C)Oc1cccc(C(=O)NC(=S)N2CCN(c3ccc(C(F)(F)F)cc3[N+](=O)[O-])CC2)c1`, the AC50 entry was “inactive”.

Consider `COc1cc(=O)n(C)c2c(OC[C@@H](O)C(C)(C)O)cccc12`, for which the AC50 result was “inactive”.

Regarding `CCCC(C(=O)OCCN(CC)CC)(c1ccccc1)c1ccccc1`, the AC50 is 63.1 nM (active) and 15.8 nM (active).

For `O=C(Nc1ccc([N+](=O)[O-])cc1Cl)c1cc(Cl)ccc1O`, the AC50 is 31.6 µM (active) and inactive.

For the compound `Cc1ccc(C2Nc3ccccc3C(=O)N2Cc2ccco2)cc1` (centres undefined), the AC50 entry was “inactive”.

Consider `C[n+]1ccc(/C=C/c2ccc(Br)cc2)cc1`, for which the AC50 entry was “inactive”.

On to `COc1ccccc1CN1CC[C@@]2(CCCN(C(=O)c3cccn3C)C2)C1`, for which the AC50 was 0.316 µM (active).

For `O=C(NC1CCN(Cc2ccccc2)CC1)c1ccc(I)cc1`, the AC50 is 12.6 µM (active).

On to `COc1ccc(C2C3=C(CC(C)(C)CC3=O)Oc3ncn(CC(C)C)c(=N)c32)cc1` (centres undefined), for which the AC50 was 1 µM (active).

In the case of `CC(=O)NCCNc1ccnc(-c2ccccc2C)n1`, the AC50 result was “inactive”.
